Results from PubChem BioAssay (NCI).
The panel holds about 83,000 compounds, 20% with a hit somewhere; the sample as a whole holds those more often.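 Values shown are percent growth following 48 h exposure of cells in 96-well plates to a single concentration of compound; below 10 was considered active.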 Calls of active or inactive are those of the source.

Assays:
Experiment in all cases: NCI-60 one-dose screen, 48 h (100 = growth as untreated, 0 = no growth, -100 = all killed)
Settings in all cases: 10 µM unless noted
K-562 leukemia = tested on: K-562 leukemia
MALME-3M melanoma = tested on: MALME-3M melanoma
MDA-MB-231 breast = tested on: MDA-MB-231 breast
RXF 393 renal = tested on: RXF 393 renal
SF-268 CNS = tested on: SF-268 CNS
SF-295 CNS = tested on: SF-295 CNS
SF-539 CNS = tested on: SF-539 CNS
UACC-257 melanoma = tested on: UACC-257 melanoma
M14 melanoma = tested on: M14 melanoma
HCT-15 colon = tested on: HCT-15 colon
HT29 colon = tested on: HT29 colon
SNB-75 CNS = tested on: SNB-75 CNS
SNB-19 CNS = tested on: SNB-19 CNS
U251 CNS = tested on: U251 CNS
PC-3 prostate = tested on: PC-3 prostate
SK-MEL-5 melanoma = tested on: SK-MEL-5 melanoma
UACC-62 melanoma = tested on: UACC-62 melanoma
SK-MEL-28 melanoma = tested on: SK-MEL-28 melanoma
SK-MEL-2 melanoma = tested on: SK-MEL-2 melanoma
LOX IMVI melanoma = tested on: LOX IMVI melanoma

Measured: growth

C#Cc1nc(C2=C(C)/C(=N/OCc3ccccc3)CC2)cs1
inactive: K-562 leukemia 75.5% | RXF 393 renal 33.6% | UACC-257 melanoma 84.4% | M14 melanoma 75.4% | HCT-15 colon 53.4% | HT29 colon 67% | SNB-19 CNS 72.8% | U251 CNS 37.6% | PC-3 prostate 82.3% | SK-MEL-5 melanoma 85.7% | UACC-62 melanoma 62.5% | SK-MEL-28 melanoma 94.6% | SK-MEL-2 melanoma 98.7%
active: MALME-3M melanoma -44% | MDA-MB-231 breast -39.2% | SF-268 CNS 0.651% | SF-295 CNS -84% | SF-539 CNS -86.5% | SNB-75 CNS -88.4%

Cn1ccnc1C(=O)/C=C/c1ccc(NC(=O)Nc2ccc(F)cc2)cc1
inactive: MALME-3M melanoma 69% | MDA-MB-231 breast 28.8% | RXF 393 renal 19.4% | SF-268 CNS 55.6% | SF-295 CNS 23.3% | UACC-257 melanoma 85.6% | M14 melanoma 45.1% | HCT-15 colon 21% | HT29 colon 11.7% | SNB-75 CNS 39.3% | SNB-19 CNS 33.9% | U251 CNS 20.1% | PC-3 prostate 53.2% | SK-MEL-5 melanoma 77.8% | UACC-62 melanoma 46.3% | SK-MEL-28 melanoma 75.5% | SK-MEL-2 melanoma 95%
active: K-562 leukemia 9.78% | SF-539 CNS -15.6%

COc1cc(/C=C/C(=O)c2ccc(C(F)(F)F)cc2)ccc1Oc1nc(NCCO)nc(N2CCOCC2)n1
active: K-562 leukemia 6.49%
inactive: MALME-3M melanoma 85.7% | MDA-MB-231 breast 92.9% | RXF 393 renal 90.8% | SF-268 CNS 87.3% | SF-295 CNS 96% | SF-539 CNS 98.2% | UACC-257 melanoma 97.4% | M14 melanoma 97.6% | HCT-15 colon 70.5% | HT29 colon 96.2% | SNB-75 CNS 91.4% | SNB-19 CNS 87.6% | U251 CNS 70.1% | PC-3 prostate 87.2% | SK-MEL-5 melanoma 94% | UACC-62 melanoma 78.7% | SK-MEL-28 melanoma 96.1% | SK-MEL-2 melanoma 98.8%

CN(C)c1ccc(/C=c2\sc3nc4ccccc4n3c2=O)cc1
inactive: K-562 leukemia 96.8% | MALME-3M melanoma 101% | MDA-MB-231 breast 91.2% | RXF 393 renal 117% | SF-268 CNS 109% | SF-295 CNS 109% | SF-539 CNS 96.5% | UACC-257 melanoma 117% | M14 melanoma 102% | HCT-15 colon 107% | HT29 colon 107% | SNB-75 CNS 105% | SNB-19 CNS 99.3% | U251 CNS 102% | PC-3 prostate 106% | SK-MEL-5 melanoma 101% | LOX IMVI melanoma 118% | SK-MEL-28 melanoma 103% | SK-MEL-2 melanoma 118%

COc1cc(-c2nc3ccc(-c4nnc(SCC(=O)Nc5ccc(C(C)=O)cc5)o4)cc3[nH]2)cc(OC)c1OC
inactive: K-562 leukemia 108% | MALME-3M melanoma 97.7% | MDA-MB-231 breast 96% | RXF 393 renal 116% | SF-268 CNS 111% | SF-295 CNS 101% | SF-539 CNS 97.6% | UACC-257 melanoma 105% | M14 melanoma 105% | HCT-15 colon 103% | HT29 colon 108% | SNB-75 CNS 96.6% | SNB-19 CNS 100% | U251 CNS 103% | PC-3 prostate 93.3% | SK-MEL-5 melanoma 102% | LOX IMVI melanoma 108% | SK-MEL-28 melanoma 103% | SK-MEL-2 melanoma 115%

COc1ccc(C(=O)/C=C/c2ccc(OCc3ccc(C)cc3)c(OC)c2)cc1OC
inactive: K-562 leukemia 25.4% | MALME-3M melanoma 87.8% | MDA-MB-231 breast 59% | RXF 393 renal 103% | SF-268 CNS 72.4% | SF-295 CNS 75.2% | SF-539 CNS 72.1% | UACC-257 melanoma 80.3% | M14 melanoma 86.8% | HCT-15 colon 34.4% | HT29 colon 68.8% | SNB-75 CNS 72% | SNB-19 CNS 69.8% | U251 CNS 49.9% | PC-3 prostate 55.9% | SK-MEL-5 melanoma 64.5% | UACC-62 melanoma 54.5% | SK-MEL-28 melanoma 82.3% | SK-MEL-2 melanoma 94.3%

CCN1C(=S)N(CC)C2C1NN=C1SC(c3ccccc3)=CC(=O)N12 (centres undefined)
inactive: K-562 leukemia 57.1% | MALME-3M melanoma 105% | MDA-MB-231 breast 94% | RXF 393 renal 89% | SF-268 CNS 115% | SF-295 CNS 106% | SF-539 CNS 98% | UACC-257 melanoma 103% | M14 melanoma 106% | HCT-15 colon 78.2% | HT29 colon 106% | SNB-75 CNS 129% | SNB-19 CNS 98.5% | U251 CNS 103% | PC-3 prostate 99.2% | SK-MEL-5 melanoma 99.7% | LOX IMVI melanoma 100% | SK-MEL-28 melanoma 99.5% | SK-MEL-2 melanoma 98.2%

COc1cc2nc(-c3ccc(Cl)cc3)cc(OCCCNCC3CCCO3)c2cc1OC (centres undefined)
inactive: K-562 leukemia 16.7% | MALME-3M melanoma 12.3% | MDA-MB-231 breast 33.8% | RXF 393 renal 31.3% | SF-268 CNS 77.9% | SF-295 CNS 34.5% | SF-539 CNS 56.4% | HCT-15 colon 23.9% | HT29 colon 16.1% | SNB-75 CNS 60.4% | SNB-19 CNS 82.5% | U251 CNS 61.4% | PC-3 prostate 52.2% | SK-MEL-5 melanoma 50.1% | SK-MEL-2 melanoma 124%
active: UACC-257 melanoma -33.9% | M14 melanoma -71.5% | LOX IMVI melanoma -47.8% | SK-MEL-28 melanoma 8.95%

C[C@@H](Nc1c(C#N)cnc2ccc(-c3cnc(N)nc3)cc12)c1ccccc1
inactive: K-562 leukemia 16.2% | MDA-MB-231 breast 17.9% | SF-268 CNS 16.5% | UACC-257 melanoma 33.5% | M14 melanoma 21.3% | HT29 colon 18.7% | SNB-19 CNS 26.3% | U251 CNS 18.1% | PC-3 prostate 10% | LOX IMVI melanoma 11.7% | SK-MEL-28 melanoma 20%
active: MALME-3M melanoma 8.07% | RXF 393 renal -4.27% | SF-295 CNS 2.02% | SF-539 CNS 3.05% | HCT-15 colon 9.79% | SNB-75 CNS -13.2% | SK-MEL-5 melanoma -74.2% | SK-MEL-2 melanoma -42.5%

CNC(=O)c1cc(-c2ccc(NC(=O)Nc3ccc(N4CCOCC4)c(C(F)(F)F)c3)cc2)nc2cccnc12
active: RXF 393 renal -15.9% | SF-295 CNS 9.49%
inactive: K-562 leukemia 34.3% | MALME-3M melanoma 60.7% | MDA-MB-231 breast 63.9% | SF-268 CNS 80.2% | SF-539 CNS 30.1% | UACC-257 melanoma 89.2% | M14 melanoma 77.2% | HCT-15 colon 33.5% | HT29 colon 54.9% | SNB-75 CNS 67.6% | SNB-19 CNS 58.8% | U251 CNS 43.7% | PC-3 prostate 52.1% | SK-MEL-5 melanoma 67.2% | LOX IMVI melanoma 31.1% | SK-MEL-28 melanoma 64.5% | SK-MEL-2 melanoma 67.8%

Cc1ccccc1NC(=O)/C=C/c1ccc(OCCOc2ccc3c(C)cc(=O)oc3c2)cc1
inactive: K-562 leukemia 88.8% | MALME-3M melanoma 89.7% | MDA-MB-231 breast 91.8% | RXF 393 renal 95.3% | SF-268 CNS 89.2% | SF-295 CNS 104% | SF-539 CNS 50.8% | UACC-257 melanoma 101% | M14 melanoma 98.2% | HCT-15 colon 74.7% | HT29 colon 96.7% | SNB-75 CNS 84.1% | SNB-19 CNS 86.4% | U251 CNS 85.8% | PC-3 prostate 95.8% | SK-MEL-5 melanoma 92.6% | LOX IMVI melanoma 88.5% | SK-MEL-28 melanoma 90.9% | SK-MEL-2 melanoma 103%

O=c1[nH]c2ccc(Cl)cc2cc1CSc1ccccc1Nc1nccc(-c2ccc(Cl)cc2)n1
inactive: K-562 leukemia 71.6% | MALME-3M melanoma 90.4% | MDA-MB-231 breast 94.3% | RXF 393 renal 84.7% | SF-268 CNS 81.5% | SF-295 CNS 96.3% | SF-539 CNS 89.1% | UACC-257 melanoma 100% | M14 melanoma 102% | HCT-15 colon 91.5% | HT29 colon 109% | SNB-75 CNS 76.6% | SNB-19 CNS 95% | U251 CNS 79.7% | PC-3 prostate 69% | SK-MEL-5 melanoma 95.1% | LOX IMVI melanoma 98.4% | SK-MEL-28 melanoma 106% | SK-MEL-2 melanoma 129%

CN1C(=O)N(c2ccccc2)C2N=C(N/N=C/c3ccccc3)SC21 (centres undefined)
active: RXF 393 renal -2.78% | SF-539 CNS -6.36% | M14 melanoma -18.9% | HT29 colon 3.18% | SNB-75 CNS -13.5% | SK-MEL-5 melanoma 5.76% | SK-MEL-2 melanoma -3.76%
inactive: K-562 leukemia 12% | MALME-3M melanoma 47.9% | MDA-MB-231 breast 31.9% | SF-268 CNS 55% | SF-295 CNS 30.5% | UACC-257 melanoma 64% | HCT-15 colon 30.3% | SNB-19 CNS 53% | U251 CNS 15.8% | PC-3 prostate 33% | LOX IMVI melanoma 23.2% | SK-MEL-28 melanoma 61.3%

Clc1ccc2c(NCCCn3ccnc3)c3oc4ccc(Cl)cc4c3nc2c1
inactive: K-562 leukemia 66.2% | MALME-3M melanoma 96.5% | MDA-MB-231 breast 58.8% | RXF 393 renal 55.4% | SF-268 CNS 91.1% | SF-295 CNS 86.4% | SF-539 CNS 84% | UACC-257 melanoma 97.9% | M14 melanoma 105% | HCT-15 colon 51.9% | HT29 colon 80.9% | SNB-75 CNS 70.2% | SNB-19 CNS 82.8% | U251 CNS 60.5% | PC-3 prostate 73.8% | SK-MEL-5 melanoma 86.8% | LOX IMVI melanoma 22.4% | SK-MEL-28 melanoma 94% | SK-MEL-2 melanoma 113%

Cn1cc(-c2cc(N)n3nc(-c4cn(C)c5ccc(Br)cc45)cc3n2)c2cc(Br)ccc21
active: K-562 leukemia 5.07% | HT29 colon 4.96% | U251 CNS -37.9% | LOX IMVI melanoma 6.31%
inactive: MALME-3M melanoma 102% | MDA-MB-231 breast 63.3% | RXF 393 renal 147% | SF-268 CNS 82.5% | SF-295 CNS 105% | SF-539 CNS 85.2% | UACC-257 melanoma 109% | M14 melanoma 65.5% | HCT-15 colon 41.7% | SNB-75 CNS 82.2% | SNB-19 CNS 104% | PC-3 prostate 71.9% | SK-MEL-5 melanoma 108% | SK-MEL-28 melanoma 97.2% | SK-MEL-2 melanoma 120%

C#Cc1nc(C2=C(C)C(O)/C(=N/O)C2)cs1 (centres undefined)
active: MDA-MB-231 breast -28.1% | SNB-75 CNS -85.7%
inactive: K-562 leukemia 87.2% | MALME-3M melanoma 99.5% | RXF 393 renal 93.7% | SF-268 CNS 65.3% | SF-295 CNS 65% | SF-539 CNS 25.5% | UACC-257 melanoma 90.7% | M14 melanoma 93.8% | HCT-15 colon 88.1% | HT29 colon 113% | SNB-19 CNS 109% | U251 CNS 109% | PC-3 prostate 101% | SK-MEL-5 melanoma 94.9% | UACC-62 melanoma 88% | SK-MEL-28 melanoma 111% | SK-MEL-2 melanoma 103%
